High-throughput results: PubChem BioAssay, National Center for Advancing Translational Sciences (NCATS)
This is a sample that favours compounds with a hit; in the whole collection about 2.4% have one here.
p53ts 32C tox: kills p53ts cells at the permissive temperature. H1299-p53A138V at 32C, ATP luminescence viability, 24 h. Potency, µM (series often up to 46.1 µM), for the others: top-dose activity change, negative = cytotoxicity, most hits filed as cytotoxic. actives 0.93% (n = 130,000). AID 924;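 note: 0% = DMSO and -100% = full killing by reference compound; nearly all actives have a fitted effect of over 55% in size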
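Cells: H1299 p53ts (A138V), 600/well, pre-incubated 16–30 h at 37C. Cpd up to 46 uM, 24 h, 32C. Readout: ATPlite luminescence, 20 min RT. Normalization: DMSO vs tamoxifen 100 uM. AC50 by Hill equation.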
Peg3 imprint: genomic imprint erasure induction; Potency, µM (top dose mostly 60.7 µM), for inactives: at the highest dose activity change, positive = activation, usual class: activators; mouse ES Peg3-LacZ reporter, beta-gal luminescence, 40 h; actives 0.02% (n = 110,000)
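Gelatin-coated wells received 300 freshly trypsinized female ES cells with a Peg3LacZ-Neo reporter on the maternal allele, then incubated 40 hours at 37C. BetaGlo was added for 5 minutes at room temperature before a single luminescence read.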
p53ts 39C kill: kills p53ts cells at the nonpermissive temperature; actives 1.5% (n = 130,000); Potency, µM (top dose mostly 46.1 µM), for inactives: at the top dose activity change, negative = cell killing, usual class: cytotoxic; H1299-p53A138V viability at 39C, ATP luminescence, 24 h; note: % is set by controls: 0 for no effect and ±100 for the full control effect; nearly all actives have a fitted effect of over 55% in size
Luciferase inh: blocks Photinus pyralis firefly luciferase activity | purified firefly luciferase, luminescence, 8 min | Potency, µM (highest dose often 57.1 µM), for inactives: top-dose activity change, negative = inhibition, usual class: inhibitors | actives 2.2% (n = 72,000) | AID 411; note: % is set by controls: 0 for no effect and ±100 for the full control effect; nearly all actives have a fitted effect of over 40% in size
Target sequence (P08659 whole entry, looked up): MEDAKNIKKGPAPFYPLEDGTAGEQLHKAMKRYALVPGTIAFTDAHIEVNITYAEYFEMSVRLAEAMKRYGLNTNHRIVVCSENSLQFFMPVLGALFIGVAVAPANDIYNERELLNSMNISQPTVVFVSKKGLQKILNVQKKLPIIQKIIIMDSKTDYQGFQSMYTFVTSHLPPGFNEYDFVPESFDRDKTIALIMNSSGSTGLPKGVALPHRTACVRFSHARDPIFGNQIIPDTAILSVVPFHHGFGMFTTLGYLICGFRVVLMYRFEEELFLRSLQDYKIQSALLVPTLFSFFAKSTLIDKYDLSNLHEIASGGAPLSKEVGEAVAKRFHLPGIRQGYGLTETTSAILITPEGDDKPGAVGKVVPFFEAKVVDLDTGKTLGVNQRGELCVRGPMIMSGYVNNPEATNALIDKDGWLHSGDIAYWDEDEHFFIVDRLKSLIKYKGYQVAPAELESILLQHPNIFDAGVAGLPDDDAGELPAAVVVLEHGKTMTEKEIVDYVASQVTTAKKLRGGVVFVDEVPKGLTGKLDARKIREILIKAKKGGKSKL
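Compounds were tested as concentration series (qHTS) against purified P. pyralis luciferase with luciferin and 10 uM ATP in 50 mM imidazole pH 7.2, 50 mM KCl, 7 mM MgCl2, 0.01% Tween 20, 0.05% BSA. Luminescence was read after 8 min at ambient temperature.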
IkB signaling: IkB pathway inhibition in ABC-DLBCL cells | Potency, µM (highest dose often 57.1 µM), for the others: at the highest dose IkBa stabilization activation | actives 0.04% (n = 110,000) | AID 445 | ABC-DLBCL IkBa-CBG/CBR dual luciferase ratio, 4 h; response scale: scaled: untreated 0%, proteasome inhibitor 100%; active = well fitted curve in the direction sought with a large enough effect in the signal ratio, not every such curve was filed as active; inconclusive = small, poorly fitted or top-dose-only effect, or a change in a side signal; the % refers to the signal ratio;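 note: the direction sought is a rising ratio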
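In this assay, an IκBα–CBG68 fusion accumulates when IKK-driven degradation is blocked; native CBR normalizes for cell number. OCI-Ly3 cells were treated 4 h with compound and doxycycline, then green and red light read after Chroma-Glo addition.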
Starred values were filed as active, the others as inactive; ? = inconclusive; nt = no result given; [ ] = another dose, or the depositor's remark. Unless noted, calls come from the whole dose curve; as a rule, active = well fitted curve in the direction sought with a large enough effect; inconclusive = small, poorly fitted or top-dose-only effect, or another doubt; inactive = no such curve, though single readings can be large; an effect the other way counts as inactive or inconclusive. Potency is the fitted concentration of half-maximal effect.

SMILES	p53ts 32C tox	Peg3 imprint	p53ts 39C kill	Luciferase inh	IkB signaling
CCC(C(=O)Nc1ccc(C(C)=O)cc1)n1c(C)c2cnn(-c3ccccc3)c(=O)c2c1C (stereo not given)	11%	?	-14%	nt	-1%
CCC(Sc1nc(-c2ccccc2)[nH]c1S(=O)(=O)c1ccc(C)cc1)C(=O)O (stereo not given)	-5%	-9%[10.9 µM]	30%	nt	?
Cc1nnc(N2CCN(C(=O)Nc3cc(F)ccc3F)CC2)c2nn(-c3ccc(Cl)cc3)c(C)c12	?	-10%[10.9 µM]	13µM*	nt	-5%
COc1ccc(C(=O)Nc2cc(OC)nc(OC)n2)cc1	16µM*	nt	10µM*	nt	nt
Cc1ccc(Cn2cc(C(=O)c3ccc4c(c3)OCO4)c(=O)c3cc(C)ccc32)cc1	3%	4%[10.9 µM]	0%	nt	?
O=C(c1cn(-c2ccccc2)nc1-c1cccs1)N1CCN(c2ccccn2)CC1	-24%	-13%	-24%	25µM*	?
c1ccc(-c2noc(-c3ccc4ccccc4c3)n2)nc1	0.32µM*	-91%	0.63µM*	0.2µM*	?
Cc1ccccc1C(=O)Nc1ccc2nc(SCC(=O)N3CCc4ccccc43)sc2c1	-20%	-15%[10.9 µM]	-21%	nt	?
O=C(Nc1ccc2c(c1)OCO2)c1noc2c1CCCCC2	16µM*	-75%	16µM*	7.9µM*	?
Cc1cc(C(=O)NC2=NCCS2)cs1	?	-60%	?	16µM*	-2%
COc1ccc(/C=C/C(=O)Nc2sc(C)c(C)c2C(=O)O)cc1	2.5µM*	-12%[10.9 µM]	13%	nt	96%
CCCCN(C)CCNC(=O)c1cc(-c2ccc(Cl)s2)nc2ccccc12	7%	-9%[10.9 µM]	13µM*	nt	?
c1ccc2cc(NCNc3ccc4ccccc4c3)ccc2c1	-7%[9.22 µM]	-9%[10.9 µM]	-4%[9.22 µM]	-14%[11.4 µM]	7%[11.4 µM]
COc1ccccc1N1CCN(C(=O)CSc2nc(-c3ccc(C(C)C)cc3)no2)CC1	7.9µM*	-11%[10.9 µM]	?	nt	?
CC1=CC(C)(C)Nc2ccc(OC(=O)CN3C(=O)CCC3=O)cc21	?	nt	16µM*	nt	nt
Cc1cccc2c1-c1sc(C(=O)N(C)c3cccc(Cl)c3)cc1CO2	6%	-13%[10.9 µM]	-20%	nt	?
COc1cccc(NC(=O)Cn2c(=O)n(-c3ccc(C)cc3)c(=O)c3ccccc32)c1	7%	-8%[10.9 µM]	13%	nt	?
O=C(O)c1ccc(COc2ccc(CO)cc2Cl)cc1	-26%	-84%	-19%	-23%	?
Cc1ccc2oc(C(=O)Nc3c(C(=O)Nc4ccccc4)oc4ccccc34)cc(=O)c2c1	5%	-4%[10.9 µM]	12%	nt	-1%
O=c1c(N2CCN(c3cccc(Cl)c3)CC2)csc2ccccc12	?	-22%[10.9 µM]	?	nt	?
N#Cc1c(/N=C/c2cccs2)sc2c1CCC2	-15%	-7%	-8%	10µM*	4%
CCOc1ccc2nc(N3CCCC(C(=O)NCCCN4CCOCC4)C3)sc2c1 (stereo not given)	10µM*	-19%	-29%	25µM*	2%
CCOC(=O)c1ccc(N)cc1	0%	-4%	-6%	2%[25.5 µM]	0%[25.6 µM]
O=C(Nc1cccc(-c2cnc3ccccc3n2)c1)c1ccco1	2%	-21%	8%	-10%	-4%
COC1=CC(=O)C=C(OC)C1=O	?	-39%	16µM*	nt	nt
Nc1nc(Cl)nc2c1ncn2[C@@H]1O[C@H](CO)[C@@H](O)[C@H]1O	20µM*	-2%	?	0%[25.5 µM]	nt
c1ccc(-n2ncc3c(NC4CCCC4)ncnc32)cc1	13µM*	-17%[10.9 µM]	10µM*	nt	4%
Fc1ccc(Nc2nc(SCc3ccccc3F)nc3ccccc23)cc1	?	-11%[10.9 µM]	?	nt	-3%
Cc1nc(N2CCCC2)ncc1C(=O)N1CCN(c2ccc(Cl)cc2)CC1	-14%	-9%[10.9 µM]	-13%	nt	1%
CCN(CC)S(=O)(=O)c1cccc(C(=O)Nc2nc3cc4c(cc3s2)OCCO4)c1	5%	-24%	-3%	?	?
